Source: PubChem BioAssay (NCI)
The panel holds about 79,000 compounds, 15% with a hit somewhere; the sample as a whole holds those more often. Activity calls are given as the source filed them. Rule as the data show it: active = growth inhibition above about 70%; inactive = the rest.

Test: NCI Yeast Anticancer Drug Screen. Data for the sgs1 mgt1 strain (AID 161);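 also: 0% = growth of cultures given vehicle only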
Conditions: S. cerevisiae sgs1 mgt1 strain, at 50.0 µM, hits give high values
Procedure, shortened: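 Read-out: growth inhibition vs vehicle controls. Cells: mutant yeast strain deficient in DNA damage repair.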

| SMILES | growth inhibition |
| --- | --- |
| COc1cc(C=C2C(=O)NC(=S)NC2=O)cc(OC)c1OC | 3.35% (inactive) |
| O[As](O)O.S=C(S)c1ccccc1S | 18.7% (inactive) |
| Cc1ccccc1-n1c(/C=C\c2ccccn2)nc2ccccc2c1=O | 33.4% (inactive) |
| S=C1c2ccc(Cl)cc2-n2cnnc2C2CSCN12 (stereo not drawn) | 7.9% (inactive) |
| CC[As](=O)(O)c1ccc(OC)c(I)c1 | 18.3% (inactive) |
| COc1cc(C2(C)CCCCC2)c(OC)cc1C1(C)CCCCC1 | 23.4% (inactive) |
| O=C(c1ccccc1)N1CC1 | -22.1% (inactive) |
| CNC(C)Cc1ccccc1OC (stereo not drawn) | -1.2% (inactive) |
| O=C(CP(=O)(O)O)c1cccs1 | -28% (inactive) |
| CC1CCC2C(C)C(=O)OC3OC4(C)CCC1C32OO4 (stereo not drawn) | -8.05% (inactive) |
| Cc1cc(C)c(C(=O)O)c(C)c1.[Hg] | 99.7% (active) |
| O=C1CCCCC1CN1CCCCC1 (stereo not drawn) | -2.45% (inactive) |
| O=[As](O)(O)c1cccc(Cl)c1 | -13.8% (inactive) |
| CN(C)c1ccc(NP(=O)(Nc2ccc(N(C)C)cc2)N(CCCl)CCCl)cc1 | 11% (inactive) |
| CC(C)c1cccc(C(C)C)c1O | -21.9% (inactive) |
| COC(=O)CN(CCCl)P1(=O)OCCCN1CCCl (stereo not drawn) | -5.5% (inactive) |
| C=CCn1nnnc1N | -5.55% (inactive) |
| CN(C)CCNC(=O)c1ccc(N(CCCl)CCCl)c([N+](=O)[O-])c1[N+](=O)[O-] | 30.8% (inactive) |
| C1C[OH+]CC[OH+]CC[OH+]CC[OH+]CC[OH+]1.[Cl-].[V] | -1.95% (inactive) |
| Cc1ccc(C(=O)Nc2ccc(CP(=O)(O)O)cc2)cc1NC(=O)c1cccc(NC(=O)Nc2cccc(C(=O)Nc3cc(C(=O)Nc4ccc(CP(=O)(O)O)cc4)ccc3C)c2)c1 | 3.6% (inactive) |

| SMILES | growth inhibition |
| --- | --- |
| Oc1ccccc1C=NCCN=Cc1ccccc1O.[Fe] | 5.35% (inactive) |
| CCC(Br)C(=O)OCCCl (stereo not drawn) | 7.7% (inactive) |
| C[CH2][Sn](/[CH]=C\CO)([CH2]C)[CH2]C | 85.2% (active) |
| O=NN1CCCCC1 | 28.4% (inactive) |
| Cc1cc(C)c(O)c(C)c1 | -5.45% (inactive) |
| C[N+]12C(=O)CC3OCC=C4C[N+]5(C)CCC6(c7ccccc71)C2C3C4CC65O (stereo not drawn) | -22% (inactive) |
| C(=NCCN=CC1CCCC[N-]1)C1CCCC[N-]1.[Cu+2].[O-][Cl+3]([O-])([O-])O (stereo not drawn) | 44.5% (inactive) |
| CCOP(C)(=O)C(N)Cc1ccc(OC)c(OC)c1 (stereo not drawn) | -40.1% (inactive) |
| Cc1ccc([P+](=O)O)cc1Cl | -8.55% (inactive) |
| CCP(=S)(CC)P(=S)(CC)CC | -14.6% (inactive) |
| C(=C\C1CC2CCCN2O1)/c1ccccc1 (stereo not drawn) | 15.2% (inactive) |
| C[C@]12CC[C@@H]3C4=CC(=O)CC[C@@H]4CC[C@H]3[C@@H]1CC[C@@H]2O | 5.2% (inactive) |
| O=C(O)C(CSC(c1ccccc1)(c1ccccc1)c1ccccc1)N1C(=O)c2ccccc2C1=O (stereo not drawn) | 99.3% (active) |
| CCC[As](=O)(O)CC[As](=O)(O)CCC | 59.3% (inactive) |
| NC(=O)Oc1ccccc1 | 5.4% (inactive) |
| NC(=O)c1cc([N+](=O)[O-])c(N(CCCl)CCCl)c([N+](=O)[O-])c1 | 5.05% (inactive) |
| O=C(c1ccccc1)P(C(=O)c1ccccc1)C(=O)c1ccccc1 | 8.2% (inactive) |
| CC(O)C[As](=O)(O)c1cccc(Cl)c1 (stereo not drawn) | 10.3% (inactive) |
| NC(CP(=O)(O)O)C(=O)O (stereo not drawn) | -31.1% (inactive) |

Test: NCI Yeast Anticancer Drug Screen. Data for the cln2 rad14 strain (AID 165);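 also: 0% = growth equal to vehicle treated cultures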
Conditions: S. cerevisiae cln2 rad14 strain, at 50.0 µM, hits give high values
Procedure, shortened: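 Growth of compound-exposed yeast (cln2 rad14 genotype) measured and expressed as inhibition relative to vehicle.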

| SMILES | growth inhibition |
| --- | --- |
| COc1cc(C=C2C(=O)NC(=S)NC2=O)cc(OC)c1OC | 18.6% (inactive) |
| O[As](O)O.S=C(S)c1ccccc1S | 28% (inactive) |
| Cc1ccccc1-n1c(/C=C\c2ccccn2)nc2ccccc2c1=O | 35.6% (inactive) |
| S=C1c2ccc(Cl)cc2-n2cnnc2C2CSCN12 (stereo not drawn) | 0.9% (inactive) |
| CC[As](=O)(O)c1ccc(OC)c(I)c1 | -76.5% (inactive) |
| COc1cc(C2(C)CCCCC2)c(OC)cc1C1(C)CCCCC1 | -69.2% (inactive) |
| O=C(c1ccccc1)N1CC1 | 35.5% (inactive) |
| CNC(C)Cc1ccccc1OC (stereo not drawn) | 2.65% (inactive) |
| O=C(CP(=O)(O)O)c1cccs1 | -10.8% (inactive) |
| CC1CCC2C(C)C(=O)OC3OC4(C)CCC1C32OO4 (stereo not drawn) | 27.8% (inactive) |
| Cc1cc(C)c(C(=O)O)c(C)c1.[Hg] | 99.5% (active) |
| O=C1CCCCC1CN1CCCCC1 (stereo not drawn) | -3.25% (inactive) |
| O=[As](O)(O)c1cccc(Cl)c1 | 1.85% (inactive) |
| CN(C)c1ccc(NP(=O)(Nc2ccc(N(C)C)cc2)N(CCCl)CCCl)cc1 | 5.8% (inactive) |
| CC(C)c1cccc(C(C)C)c1O | 3.5% (inactive) |
| COC(=O)CN(CCCl)P1(=O)OCCCN1CCCl (stereo not drawn) | 0.2% (inactive) |
| C=CCn1nnnc1N | -37.9% (inactive) |
| CN(C)CCNC(=O)c1ccc(N(CCCl)CCCl)c([N+](=O)[O-])c1[N+](=O)[O-] | 17.6% (inactive) |
| C1C[OH+]CC[OH+]CC[OH+]CC[OH+]CC[OH+]1.[Cl-].[V] | -10.8% (inactive) |
| Cc1ccc(C(=O)Nc2ccc(CP(=O)(O)O)cc2)cc1NC(=O)c1cccc(NC(=O)Nc2cccc(C(=O)Nc3cc(C(=O)Nc4ccc(CP(=O)(O)O)cc4)ccc3C)c2)c1 | -10.3% (inactive) |

| SMILES | growth inhibition |
| --- | --- |
| Oc1ccccc1C=NCCN=Cc1ccccc1O.[Fe] | 6.25% (inactive) |
| CCC(Br)C(=O)OCCCl (stereo not drawn) | -4.75% (inactive) |
| C[CH2][Sn](/[CH]=C\CO)([CH2]C)[CH2]C | 43.8% (inactive) |
| O=NN1CCCCC1 | -15.1% (inactive) |
| Cc1cc(C)c(O)c(C)c1 | 14.4% (inactive) |
| C[N+]12C(=O)CC3OCC=C4C[N+]5(C)CCC6(c7ccccc71)C2C3C4CC65O (stereo not drawn) | 11.2% (inactive) |
| C(=NCCN=CC1CCCC[N-]1)C1CCCC[N-]1.[Cu+2].[O-][Cl+3]([O-])([O-])O (stereo not drawn) | 90% (active) |
| CCOP(C)(=O)C(N)Cc1ccc(OC)c(OC)c1 (stereo not drawn) | -16.4% (inactive) |
| Cc1ccc([P+](=O)O)cc1Cl | -9.25% (inactive) |
| CCP(=S)(CC)P(=S)(CC)CC | -9.2% (inactive) |
| C(=C\C1CC2CCCN2O1)/c1ccccc1 (stereo not drawn) | -23.4% (inactive) |
| C[C@]12CC[C@@H]3C4=CC(=O)CC[C@@H]4CC[C@H]3[C@@H]1CC[C@@H]2O | -8.45% (inactive) |
| O=C(O)C(CSC(c1ccccc1)(c1ccccc1)c1ccccc1)N1C(=O)c2ccccc2C1=O (stereo not drawn) | 96.8% (active) |
| CCC[As](=O)(O)CC[As](=O)(O)CCC | -3.05% (inactive) |
| NC(=O)Oc1ccccc1 | 12.1% (inactive) |
| NC(=O)c1cc([N+](=O)[O-])c(N(CCCl)CCCl)c([N+](=O)[O-])c1 | 17.9% (inactive) |
| O=C(c1ccccc1)P(C(=O)c1ccccc1)C(=O)c1ccccc1 | -75.7% (inactive) |
| CC(O)C[As](=O)(O)c1cccc(Cl)c1 (stereo not drawn) | -0.7% (inactive) |
| NC(CP(=O)(O)O)C(=O)O (stereo not drawn) | -55.2% (inactive) |
